Reference: PubChem BioAssay (NCI)
This is part of a sample that, as a whole, favours compounds with a hit. Of some 83,000 tested, about 20% had one in any assay.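 For each line, cells grew in 96-well plates with the test compound present at a single concentration for 48 hours.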 A number with no mark means an inactive call. Calls of active or inactive are those of the source. How the source made its calls: active means growth percent below 10; inactive means the rest.

These compounds were tested on MOLT-4 leukemia (assay: NCI-60 one-dose screen, 48 h (100 = growth as untreated, 0 = no growth, -100 = all killed)). Conditions: 10 µM unless noted.

First: CCN(CC)CCOc1nc2c3ccc(Cl)cc3nn2c2ccccc12
Second: COc1ccc2nc(SCC(=O)Nc3ccccc3C)[nH]c2c1
The growth of the first is lower: 10.9% for the first, 88.8% for the second.

First: C=C(c1ccc(C(=O)O)cn1)c1cc2c(cc1C)C(C)(C)CCC2(C)C
Second: COC(=O)c1ccc2c(c1)c1c(C)c3ccncc3c(C)c1n2C
The growth of the first is higher: 95.7% for the first, 12.9% for the second.

Going from `CCn1cc(C(=O)NN=C2CCCCCC2)c(=O)c2ccc(C)nc21` to `Cc1cc(C)cc(Nc2ccc([N+](=O)[O-])c(NCCN3CCOCC3)n2)c1`, the growth falls from 71% to 10.3%.

Going from `COc1cccc(C(=O)OCC(O)C(=O)NC23CC4CC(CC(C4)C2)C3)c1` (stereo not given) to `COc1ccc(NC(=O)c2sc3nc(C)c(C(O)c4ccccc4)cc3c2N)cc1` (stereo not given), the growth falls from 95.4% to 12.5%.

Compared with `COc1ccc2cc(Cn3cc[n+](Cc4ccc5ccccc5c4)c3)ccc2c1`, `COc1ccc(C2=Nc3c/c(=C\c4c(O)[nH]c5cc(Cl)ccc45)ccc3=N2)cc1` is higher in growth: 17.2% for the first, 83.9% for the second.

First: Cc1ccc(C(=O)c2ccc(CC(=O)N/N=C/c3ccc(O)cc3O)n2C)cc1
Second: O=C(CSc1nc2ccc([N+](=O)[O-])cc2[nH]1)Nc1ccc(Br)cc1
The growth of the first is lower: 12.6% for the first, 26.6% for the second.

Compared with `O=C(Nc1ccccc1)c1sc(-c2ccccc2)cc1O`, `C[N+](C)(C/C=C/c1ccccc1)Cc1ccccc1` is higher in growth: 95.2% for the first, 103% for the second.

Going from `O=C(O)c1cccc(N/C=C/C(=O)c2cc3cc(Br)ccc3oc2=O)c1` to `COc1ccc2c(c1)c(-c1nonc1-c1c[nH]c3ccc(Br)cc13)cn2C`, the growth falls from 113% to 17.6%.

Compared with `CCCCN1C(=O)/C(=c2\sc3n(c2=O)NC2C(N=3)N(CC)C(=O)N2CC)c2ccccc21` (stereo not given), `CCCCNC1=C(OCC)C(=O)c2ccccc2C1=O` is higher in growth: 43.6% for the first, 108% for the second.

First: COc1ccccc1-n1c(-c2cc(O)ccc2C)cn2c3c(=O)[nH]c(=O)n(C)c3nc12
Second: COc1ccc2[nH]cc(-c3nc(-c4cn(C)c5ccncc45)cs3)c2c1
The growth of the first is higher: 71.5% for the first, 63% for the second.

Going from `C/C(=C(/c1ccc(Cl)cc1)c1ccc(OCCCN(C)C)cc1)c1ccc(Cl)cc1` to `COc1ccc2c(c1)c(-c1cc(-c3cn(C)c4ccc(OC)cc34)on1)cn2C`, the growth rises from 71.7% to 86.3%.

First: CCCCCCCCn1ccc2cc(NC(=O)Cn3cc(CN4CCN(CC)CC4)nn3)ccc21
Second: c1ccc(CNc2ccc3nc(CCC4CCCCC4)[nH]c3c2)cc1
The growth of the first is lower: 39.3% for the first, 51.2% for the second.

Compared with `C#CC#CC#CC#CC#CC#CC#CC#CC[C@H]1OC[C@@H](COC(=O)O[C@@H](C(=O)O[C@H]2C[C@@]3(O)[C@@H](OC(=O)c4ccccc4)[C@@H]4[C@]5(OC(C)=O)CO[C@@H]5C[C@H](O)[C@@]4(C)C(=O)[C@H](OC(C)=O)C(=C2C)C3(C)C)[C@@H](NC(=O)c2ccccc2)c2ccccc2)O1`, `C#CC#CC#CC#CC#CC#CC#CC#CC[C@H]1OC[C@H](COC(=O)O[C@@H](C(=O)O[C@H]2C[C@@]3(O)[C@@H](OC(=O)c4ccccc4)[C@@H]4[C@]5(OC(C)=O)CO[C@@H]5C[C@H](O)[C@@]4(C)C(=O)[C@H](OC(C)=O)C(=C2C)C3(C)C)[C@@H](NC(=O)c2ccccc2)c2ccccc2)O1` is higher in growth: 42.5% for the first, 43.3% for the second.

`Nc1ccc([N+](=O)[O-])cc1N=C/C=C/c1ccccc1` showed a growth of 14.8%.

For `Cc1c2cc[nH]c(=O)c2c(C)c2c1[nH]c1ccc(OC(=O)c3ccccc3)cc12`, the growth was 6.99% (active).
`C#Cc1cccc(Nc2nc3ccc([N+](=O)[O-])cc3nc2Nc2cccc(C#C)c2)c1` was tested, and the growth was -47.5% (active).
With `O=C(N/N=C/c1ccc([N+](=O)[O-])cc1)c1ccc2nc(-c3ccc(Cl)cc3)[nH]c2c1` the growth was 4.24% (active).
`CNCc1cccc2c1OCCOCCN(C)C(=O)CN(C)S(=O)(=O)c1ccc(cc1)-c1cnc(N)c(n1)C(=O)N2` was tested, and the growth was -1.69% (active).
`COc1cc(C2C3=C(COC3=O)N(CCO)c3cc4c(cc32)OCCO4)cc(OC)c1OC` (stereo not given) was tested, and the growth was 8.21% (active).
`C/C(=C(\c1ccc(OCCN2CCCCCC2)cc1)c1ccc(OC(=O)Cc2ccccc2)cc1)c1ccc(Cl)cc1` was tested, and the growth was -6.79% (active).
With `CCN=C1C=CC(=C(c2ccc(N(C)C)cc2)c2ccc(N(C)C)cc2)c2ccccc21` the growth was 9.89% (active).
For `CCOC(=O)Cn1c(=O)c2c3ccccc3n(C)c2n2nnc(-c3ccccc3)c12`, the growth was -40.7% (active).
